± gives the standard deviation.
Experiments:
[1] = tested on: MILI (PIWIL2) piRISC loaded with L1MC piRNA (26 nt); experiment: pre-steady-state target cleavage rate (min^-1); guide: L1MC piRNA 5'p-UAACUAAAUACUAUGCAAGCUGUAGG; higher = faster piRNA-guided slicing of the target;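 note: 1 nM active piRISC with 0.1 nM target library at 33 °C single turnover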
Method in brief: (§1)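 Active affinity-purified piRISC carrying one synthetic guide (1 nM) was mixed with a transcribed, DNA-blocked target RNA library […] in HEPES–potassium acetate buffer at 33 °C for 0–8 or 0–960 min, with or without 500 nM GTSF1 partner protein. Uncleaved targets were then sequenced and normalised to depth and to weakly complementary targets. Three trials were pooled, and k3 was capped at 0.0001 min^-1. A burst-and-steady-state fit was applied to obtain the pre-steady-state cleavage rate.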

[2] = tested on: EfPiwi piRISC loaded with L1MC piRNA (26 nt); experiment: pre-steady-state target cleavage rate (min^-1); auxiliary factor: 500 nM Ephydatia muelleri Gtsf1; guide: L1MC piRNA 5'p-UAACUAAAUACUAUGCAAGCUGUAGG; MIWI and MILI are mouse PIWI proteins and EfPiwi is from a freshwater sponge; tags in brackets are library labels; higher = faster piRNA-guided slicing of the target
Method in brief: as §1

[3] = auxiliary factor: 500 nM mouse GTSF1
[4] = auxiliary factor: none (no GTSF1)

| Sequence | pre-steady-state target cleavage rate [1, 3] | pre-steady-state target cleavage rate [1, 4] | pre-steady-state target cleavage rate [2] |
| --- | --- | --- | --- |
| UCCUGGAACAGGAAGCAUAGUAUUUAGUUA | 0.199 ± 0.016 | 0.00491 ± 0.0024 | 0.00471 ± 0.002 |
| UCCUGGUUGUGCUUGCAUAGUAUUUAGUUA | 0.168 ± 0.018 | 0.0141 ± 0.004 | 0.0119 ± 0.0045 |
| UCCUGGAACAGCUUGGAUAGUAUUUAGUAA | 0.198 ± 0.023 | 0.00431 ± 0.0019 | 0.00371 ± 0.002 |
| UCCUGGAUCGCUUGCAUAGUAUUUAGUUA | 0.29 ± 0.012 | 0.00599 ± 0.0021 | 0.065 ± 0.011 |
| UCCUGGAACAGCUUGGAUAGUAUAUAGUUA | 0.215 ± 0.027 | 0.00403 ± 0.0027 | 0.00939 ± 0.0043 |
| UCCUGGAUCAGCUUGUCAUAGUAUUUAGUUA | 0.21 ± 0.019 | 0.00334 ± 0.0027 | 0.0196 ± 0.0046 |
| UCCUGGAUGUCCUCGCAUAGUAUUUAGUUA | 0.0711 ± 0.01 | 0.00777 ± 0.0022 | 0.00388 ± 0.0033 |
| UCCUGGAUGAGCUUGCAUAGUAUUUCAGUUA | 0.207 ± 0.048 | 0.00415 ± 0.0028 | 0.00264 ± 0.0023 |
| UCCUGGUACAGCUUACAUAGUAUUUAGUUA | 0.213 ± 0.02 | 0.00894 ± 0.0027 | 0.0283 ± 0.0076 |
| UCCUCCUACAGGUUGGAUAGUAUUUAGUUA | 0.205 ± 0.012 | 0.00699 ± 0.0018 | 0.0118 ± 0.0028 |
| UCCUGGAUGAGCUUGCAUAGUAUUUGGUUA | 0.203 ± 0.025 | 0.00663 ± 0.0031 | 0.00713 ± 0.002 |
| UCCUGCUACAGCUUGUCAUAGUAUUUAGUUA | 0.211 ± 0.021 | 0.00341 ± 0.0028 | 0.0131 ± 0.0037 |
| UCCUGGAUCAGGUAGCAUAGUAUUUAGUUA | 0.118 ± 0.013 | 0.00574 ± 0.0022 | 0.00369 ± 0.0035 |
| UCCUCCAAGAGCUUGCAUAGUAUUUAGUUA | 0.276 ± 0.013 | 0.007 ± 0.0024 | 0.0523 ± 0.014 |
| UCCUCCUACAGCUUGCAUUGUAUAUAGUUA | 0.177 ± 0.018 | 0.00393 ± 0.0025 | 0.00608 ± 0.0036 |
| UCCUGCUACUGCUUGCAAAGUAUUUAGUUA | 0.0928 ± 0.013 | 0.00523 ± 0.0021 | 0.00588 ± 0.0023 |
| UCCUCGUACAGCUUGCAUAGUAUUAAGUUA | 0.214 ± 0.022 | 0.00547 ± 0.0019 | 0.00547 ± 0.0018 |
| UCCUGGAACAGCUUGCAAUGUAUUUAGUUA | 0.0726 ± 0.0083 | 0.00437 ± 0.002 | 0.00454 ± 0.0035 |
| UCCUGGAUCAGCUUGCAUAGUAUUUAUGUUA | 0.133 ± 0.017 | 0.00471 ± 0.0027 | 0.0559 ± 0.02 |
| UCCUGGAACUGCUUGCAUAGUAUUUAGUUA | 0.228 ± 0.016 | 0.00612 ± 0.002 | 0.0203 ± 0.006 |
| UCCUGGAACAGCAUGCAUAGUAUUUAGUUA | 0.256 ± 0.02 | 0.00812 ± 0.0028 | 0.0466 ± 0.011 |
| UCCUGCUACAUCUUGCAUAGUAUUUAGUUA | 0.239 ± 0.02 | 0.0095 ± 0.0022 | 0.0423 ± 0.014 |
| UCCUGGAUGUCCCUUGCAUAGUAUUUAGUUA | 0.116 ± 0.021 | 0.00815 ± 0.0024 | 0.00608 ± 0.0026 |
| UCCUGGAUCAGCUUGCAUAGUAUUUAGAUUA | 0.0478 ± 0.011 | 0.00315 ± 0.0026 | 0.00483 ± 0.0016 |
| UCCUGGAUCAGCUUGCAUAGUAUCUAGUUA | 0.205 ± 0.02 | 0.00466 ± 0.0024 | 0.0167 ± 0.005 |
| UCCUGGAUCAGCUUGCAUAGUAUAAAGUUA | 0.171 ± 0.018 | 0.00561 ± 0.0029 | 0.00752 ± 0.0027 |

| Sequence | pre-steady-state target cleavage rate [1, 3] | pre-steady-state target cleavage rate [1, 4] | pre-steady-state target cleavage rate [2] |
| --- | --- | --- | --- |
| UCCUCCUACAGGUUGCAUAGUUUUUAGUUA | 0.0349 ± 0.0064 | 0.00478 ± 0.0018 | 0.00915 ± 0.0022 |
| UCCUCCUACUGCUUGCUUAGUAUUUAGUUA | 0.234 ± 0.015 | 0.00718 ± 0.0021 | 0.0504 ± 0.015 |
| UCCUCCAUGAGCUUGCAUAGUAUUUAGUUA | 0.279 ± 0.016 | 0.00711 ± 0.0021 | 0.0146 ± 0.004 |
| UCCUCCUACAGCAAGCAUAGUAUUUAGUUA | 0.281 ± 0.014 | 0.00806 ± 0.0019 | 0.0493 ± 0.018 |
| UCCUGCUACUCCUUGCAUAGUAUUUAGUAA | 0.188 ± 0.023 | 0.00412 ± 0.002 | 0.00443 ± 0.003 |
| UCCUCCUACAGCUUGCAUAGUCUUUAGUUA | 0.198 ± 0.023 | 0.00522 ± 0.0021 | 0.0068 ± 0.0025 |
| UCCUGGUACACGCUUGCAUAGUAUUUAGUUA | 0.167 ± 0.046 | 0.0158 ± 0.0071 | 0.00613 ± 0.0031 |
| UCCUGCUACAGCUUGCAUGGUAUUUAGUUA | 0.334 ± 0.018 | 0.0121 ± 0.0029 | 0.0201 ± 0.0061 |
| UCCUCCUACAGCUUGCAUAGUAUUCAGUUA | 0.229 ± 0.034 | 0.00319 ± 0.0024 | 0.0063 ± 0.0029 |
| UCCUGGUACAGCUUGCAUAGUAUUUAGUCUA | 0.0602 ± 0.024 | 0.00783 ± 0.0041 | 0.00521 ± 0.0031 |
| UCCUCCAACAGCUUGCAUAGUAUAUAGUUA | 0.234 ± 0.027 | 0.0056 ± 0.0022 | 0.00628 ± 0.0027 |
| UCCUGGAUGUGCUUGCAUAGUAUUUAAGUUA | 0.158 ± 0.018 | 0.00961 ± 0.0032 | 0.0404 ± 0.015 |
| UCCUCGUACAGCUUGCAAAGUAUUUAGUUA | 0.149 ± 0.01 | 0.00953 ± 0.0024 | 0.143 ± 0.032 |
| UCCUGGAACAGCUUGCAUAGUAAUUUAGUUA | 0.14 ± 0.012 | 0.00593 ± 0.0025 | 0.00753 ± 0.0023 |
| UCCUCCUAACAGCUUGCAUAGUAUUUAGUUA | 0.213 ± 0.018 | 0.0084 ± 0.0021 | 0.0133 ± 0.0051 |
| UCCUCCUACAGCUUGCAUAGUAUUUAUUUA | 0.142 ± 0.019 | 0.00314 ± 0.0027 | 0.143 ± 0.053 |
| UCCUGCUACAGCUGGCAUAGUAUUUAGUUA | 0.293 ± 0.019 | 0.00759 ± 0.0024 | 0.00937 ± 0.0024 |
| UCCUCCUUCAGCUUGCAUAGUUUUUAGUUA | 0.0603 ± 0.0091 | 0.00556 ± 0.0016 | 0.00713 ± 0.0023 |
| UCCUCCUCACAGCUUGCAUAGUAUUUAGUUA | 0.369 ± 0.021 | 0.0102 ± 0.0027 | 0.191 ± 0.046 |
| UCCUGGAACAGCUUGCAUAGUAUUUAAGUUA | 0.195 ± 0.029 | 0.00781 ± 0.0028 | 0.0138 ± 0.0052 |
| UCCUGGAACAGGUUGCAUAGUAUUUAGUUA | 0.308 ± 0.018 | 0.0111 ± 0.0022 | 0.0388 ± 0.0088 |
| UCCUGGAACAGGUUGCAUAGUAUAUAGUUA | 0.211 ± 0.023 | 0.00891 ± 0.0023 | 0.0101 ± 0.0045 |
| UCCUGGUACAGCUUGUCAUAGUAUUUAGUUA | 0.19 ± 0.018 | 0.0068 ± 0.003 | 0.00651 ± 0.0024 |
| UCCUCCAACAGCUUGCAUUGUAUUUAGUUA | 0.257 ± 0.018 | 0.00746 ± 0.0023 | 0.0205 ± 0.0058 |
| UCCUCCAACAGCUUGCAUACUAUUUAGUUA | 0.0905 ± 0.012 | 0.00321 ± 0.0025 | 0.00961 ± 0.0032 |

— the supplement of paper PMC10338343
